# This is a sample that favours compounds with a hit; in the whole collection about 2.8% have one here.
# SENP7 inh: blocks the human protease SENP7 | Q9BQF6 | recombinant SENP7, Z-RLRGG-aminoluciferin luminescence, 40 min | inhibition, % at 5 µM | hit rate 1.5% among 330,000;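 active = inhibition above about 50% at the single test dose, limit read from the data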;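 note: plate controls were DMSO with enzyme for no effect and no enzyme buffer wells for full effect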
# Target sequence (Q9BQF6 706-1050 limits assumed): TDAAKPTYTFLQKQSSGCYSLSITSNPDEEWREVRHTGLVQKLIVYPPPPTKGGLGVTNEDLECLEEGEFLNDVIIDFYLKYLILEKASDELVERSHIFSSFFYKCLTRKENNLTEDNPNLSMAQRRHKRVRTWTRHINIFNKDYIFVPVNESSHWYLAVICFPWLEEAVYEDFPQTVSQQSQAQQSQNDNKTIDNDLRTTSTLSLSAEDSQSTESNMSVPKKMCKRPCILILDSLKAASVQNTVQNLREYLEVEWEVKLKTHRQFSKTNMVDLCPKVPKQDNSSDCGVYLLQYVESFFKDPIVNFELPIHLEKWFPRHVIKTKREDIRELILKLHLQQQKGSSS
# SENP8 block-1: SENP8 (human) protease inhibition; Q96LD8; recombinant SENP8, Nedd8 substrate fluorescence; inhibition, % at 20 µM; hit rate 0.64% among 360,000; AID 602440; in the data active = inhibition mostly above about 40%, no sharp cut-off; inactive = mostly below about 27%
# SENP6 inh: blocks the human protease SENP6 | inhibition, % at 10 µM | AID 2599 | Recombinant SENP6 catalytic domain, aminoluciferin luminescence | hit rate 1.8% among 330,000;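 active = inhibition above about 50% at the single tested dose, limit read from the data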;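 note: plate controls were DMSO wells with enzyme for no effect and DMSO wells lacking enzyme for full effect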
# SENP8 block-2: inhibitors of human SENP8 protease. inhibition, % at 10 µM. Q96LD8. purified SENP8, Z-RLRGG-aminoluciferin cleavage, luminescence. hit rate 1.2% among 330,000. AID 2540; in the data active = inhibition above about 50%
# HSP90 refold inh: inhibitors of HSP90 luciferase refolding in rabbit reticulocyte lysate; luciferase refolding luminescence, 3 h; inhibition, % at 5.6 µM; hit rate 0.91% among 290,000;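 active = inhibition above the screen-wide mean plus 3 SD, computed separately per campaign, cut at about 16% in these data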;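 note: 0% = DMSO wells and 100% = 60 µM geldanamycin wells; inhibitors lower the luminescence because luciferase stays unfolded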
# SENP8 conf: human SENP8 inhibition, confirmed; AID 488912; Recombinant SENP8, Z-RLRGG-aminoluciferin luminescence, 60 min; shares compounds with SENP7 inh; inhibition, % at 12.5 µM; hit rate 40% among 6,200;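 active = mean inhibition across replicates above about 50%, limit read from the data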
# SENP6 conf: confirmation of human SENP6 protease inhibitors | shares compounds with SENP7 inh | recombinant SENP6, Z-RLRGG-aminoluciferin luminescence | inhibition, % at 12.5 µM | hit rate 58% among 6,200 | AID 488915
# SENP7 conf: confirmation of human SENP7 protease inhibitors. shares compounds with SENP7 inh. AID 488917. hit rate 69% among 6,200. inhibition, % at 12.5 µM. recombinant SENP7, Z-RLRGG-aminoluciferin luminescence, 40 min
# Casp3 SENP sel: selectivity test for SENP inhibitors: human caspase-3 inhibition; inhibition, % at 12.5 µM; AID 488918; hit rate 60% among 6,200; purified caspase-3, Z-DEVD-aminoluciferin luminescence, 60 min; shares compounds with SENP7 inh;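 active = mean inhibition above about 50%, limit read from the data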;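 note: plate controls were enzyme with DMSO for no effect and wells without caspase-3 for full effect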
# Target sequence (P42574 28-227 limits assumed): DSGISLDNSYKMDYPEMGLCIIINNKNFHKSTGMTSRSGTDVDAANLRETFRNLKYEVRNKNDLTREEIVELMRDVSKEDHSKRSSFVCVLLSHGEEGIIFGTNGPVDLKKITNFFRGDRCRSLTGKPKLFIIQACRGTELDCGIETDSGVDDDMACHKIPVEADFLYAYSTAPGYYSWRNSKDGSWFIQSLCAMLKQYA
# SENP luc ctr: interferes with luciferase luminescence in SENP counter-screen | shares compounds with SENP7 inh | Pre-incubated SENP8/Z-RLRGG-aminoluciferin, luciferase luminescence interference | inhibition, % at 12.5 µM | hit rate 39% among 6,200;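 active = mean inhibition above about 50% when retested at one dose, limit read from the data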;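 note: plate controls were DMSO wells with completed reaction for no effect and substrate without enzyme for full effect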
# * = called active by the depositor; i = inactive; nt = no result shown.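 Rule for the calls, unless noted: active = mean inhibition above about 50% in the one-dose retest (limit read from the data); inactive = the rest.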
SMILES,SENP7 inh,SENP8 block-1,SENP6 inh,SENP8 block-2,HSP90 refold inh,SENP8 conf,SENP6 conf,SENP7 conf,Casp3 SENP sel,SENP luc ctr
Cc1cc(C(=O)Nc2nnc(C(F)(F)F)s2)cs1,58*,-15,76*,65*,2,66*,68*,86*,84*,36
CCC(=O)NC(=S)Nc1ccc2oc(-c3ccc(OC)cc3)nc2c1,-13,-11,-3,-9,10,nt,nt,nt,nt,nt
O=C(NCc1cccnc1)c1ccc(-c2cccc(Cl)c2Cl)o1,91*,-5,8,2,-4,-29,-16,-6,-4,-7
Clc1ccc(-n2nnc(-c3nccs3)n2)cc1Cl,82*,8,82*,72*,6,24,44,60*,68*,-5
CCCCOC(=O)c1ccc(OC(=O)c2cccnc2)cc1,9,20,-17,-16,-2,nt,nt,nt,nt,nt
O=C(Nc1ccc(Cl)c(Cl)c1)OCCNC(=O)c1ccncc1,2,17,6,0,1,nt,nt,nt,nt,nt
Nc1nccc(-c2cc(-c3ccc(Cl)cc3Cl)no2)n1,95*,-208,95*,92*,0,80*,87*,91*,76*,42
COc1ccc(-c2cc(=O)c3cc(OC)ccc3[nH]2)cc1,81*,i,84*,74*,4,17,78*,96*,93*,-5
O=C1C(C=Nc2ccc(F)cc2)=C(O)c2ccccc21,95*,23,76*,74*,1,51*,54*,67*,66*,20
Cc1ccc(S(=O)(=O)Nc2ccc3c(c2)OCCO3)cc1,-2,13,-1,-3,2,nt,nt,nt,nt,nt
O=C(O)c1cc([N+](=O)[O-])ccc1NCCCc1ccccc1,-1,7,74*,68*,nt,75*,69*,73*,52*,71*
O=[N+]([O-])c1ccc(NC(=S)N2CCc3ccccc32)cc1,8,8,25,-10,4,nt,nt,nt,nt,nt
COC(=O)c1ccccc1S(=O)(=O)N1CCC(C(=O)Nc2ccccc2N2CCOCC2)CC1,nt,7,nt,nt,nt,nt,nt,nt,nt,nt
Cc1cc(C)c(NC(=O)CC(=O)c2ccccc2)c(Cl)c1,-7,20,-17,-5,4,nt,nt,nt,nt,nt
Cc1nn(-c2ccccc2)c(NC(=O)c2cccs2)c(-c2ccccc2)c1=O,0,7,-10,-4,-4,nt,nt,nt,nt,nt
O=C(O)c1ccc(C(=O)C(=O)c2ccccc2)cc1,17,15,66*,38,-1,43,40,80*,85*,67*
O=C(NCCc1csc(-c2cccc(F)c2)n1)c1ccco1,-3,9,-16,-9,-4,nt,nt,nt,nt,nt
COc1ccc(-c2sc3ccc(N4CCOCC4)cc3c2-c2ccc(O)cc2)cc1,4,-176,12,2,nt,nt,nt,nt,nt,nt
CCOc1ccc(NC(=O)CN(C)C(=O)Cc2c(C)nc3ccccc3c2C)cc1OCC,-2,-16,0,5,1,nt,nt,nt,nt,nt
CCOc1cc(C(=S)N2CCOCC2)ccc1OS(=O)(=O)c1ccc(C)cc1,4,18,-5,-5,-1,nt,nt,nt,nt,nt
CCCSc1nn2c(=O)c3ccccc3nc2s1,45,7,64*,37,-2,67*,65*,89*,83*,65*
CSCC(C)N1CCC(CO)(CCCc2ccccc2)CC1 (stereo not given),-13,5,-32,-5,-5,nt,nt,nt,nt,nt
Cc1noc(NS(=O)(=O)c2ccc(NC(=O)c3cnc4scc(C)n4c3=O)cc2)c1C,18,-20,67*,46,-5,39,38,69*,82*,49
Cc1cc(C)c[n+](C2=C([O-])c3ccccc3C(=O)/C2=N\S(=O)(=O)c2cccs2)c1,15,75*,55*,21,-2,40,59*,22,-4,-8
CC(C)C[C@H](NC(=O)OC(C)(C)C)C(=O)N/N=C/c1ccc2nccnc2c1,51*,-41,-12,8,-6,-8,-3,5,0,-2
SMILES,SENP7 inh,SENP8 block-1,SENP6 inh,SENP8 block-2,HSP90 refold inh,SENP8 conf,SENP6 conf,SENP7 conf,Casp3 SENP sel,SENP luc ctr
CN(C)c1ccc(NC(=O)Nc2cccc(Cl)c2)cc1,88*,17,89*,80*,-1,76*,85*,99*,82*,66*
CCOC(=O)c1sc(NC(=O)CNC(=O)Cn2cnc3sc(C)c(C)c3c2=O)nc1C,-6,16,2,-4,-1,nt,nt,nt,nt,nt
COc1ccc(C(=O)Nc2nnc(-c3ccccc3)s2)cc1,10,-118,-16,-7,-1,nt,nt,nt,nt,nt
Nc1ccc(N=Nc2ccccc2)c2ccccc12,11,24,-3,-8,1,nt,nt,nt,nt,nt
C/C(=N\NC(=O)c1cc2c(s1)CCC(C)C2)c1ccc[nH]1 (stereo not given),70*,-273,7,5,nt,-11,2,81*,59*,13
COc1ccc(C(=O)CCc2ccccc2)c(O)c1,5,1,18,5,nt,nt,nt,nt,nt,nt
CCOCCn1cnc2sc(C(=O)Nc3nc(C)c(C(=O)OCC)s3)c(C)c2c1=O,83*,nt,53*,79*,-1,10,5,10,3,4
CN(C)c1ccc(/C=N/N2C(=O)c3ccccc3C2=O)cc1,91*,26,-3,72*,-1,28,71*,61*,51*,18
O=C(Nc1nc(-c2ccccn2)cs1)c1cc2ccccc2o1,-1,-126,-1,0,7,nt,nt,nt,nt,nt
N/C(=N\OC(=O)c1ccccc1Cl)c1ccccc1,98*,12,94*,95*,1,97*,99*,103*,97*,96*
Fc1ccc(NC(=S)Nc2cccnc2)cc1,11,-1,-8,-3,-2,nt,nt,nt,nt,nt
COCCn1c(C)cc(C(=O)CSc2nc3ccccc3o2)c1C,7,18,-26,-14,1,nt,nt,nt,nt,nt
COc1cc(CC(=O)OCc2cccc([N+](=O)[O-])c2)cc(OC)c1OC,-4,4,-21,-3,5,nt,nt,nt,nt,nt
O=C(Nc1ccc(Cl)cc1)Nc1cccc2nsnc12,94*,-84,92*,91*,-2,-13,91*,88*,82*,47
COc1ccccc1N1CCN(/N=C\c2ccccc2)CC1,8,10,-6,-6,2,nt,nt,nt,nt,nt
COc1cc2sc3cc(NCc4ccc5c(c4)OCO5)ccc3c(=O)c2cc1OC,70*,-494,-25,44,nt,-24,-14,-3,7,18

# Screening data deposited in PubChem by several laboratories.
